Measured values published in PubChem BioAssay AID488969 (Vanderbilt High Throughput Screening Facility, 2010).
Whole data set: some 110,000 compounds, median “z-score” near -0.1, cut for the highest 2% near 2. Shown is part of a subset that was picked to be rich in the highest values. The source made the active and inactive calls.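 Rule for the calls: active = z-score in the third read window above 3 or below -3; inactive = the rest.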

target: Metabotropic glutamate receptor 8 (Rattus norvegicus) (UniProt P70579); experiment: rat mGluR8 modulators via GIRK flux, primary screen, cell-based, thallium flux, HTS (AID 488969); conditions: HEK293 rat mGluR8, GIRK (G protein-gated inwardly rectifying potassium channel) thallium flux, FluoZin2; at 10 µM; stronger effect = higher value; submaximal glutamate (EC20) added with thallium
Sequence (P70579 whole entry, looked up): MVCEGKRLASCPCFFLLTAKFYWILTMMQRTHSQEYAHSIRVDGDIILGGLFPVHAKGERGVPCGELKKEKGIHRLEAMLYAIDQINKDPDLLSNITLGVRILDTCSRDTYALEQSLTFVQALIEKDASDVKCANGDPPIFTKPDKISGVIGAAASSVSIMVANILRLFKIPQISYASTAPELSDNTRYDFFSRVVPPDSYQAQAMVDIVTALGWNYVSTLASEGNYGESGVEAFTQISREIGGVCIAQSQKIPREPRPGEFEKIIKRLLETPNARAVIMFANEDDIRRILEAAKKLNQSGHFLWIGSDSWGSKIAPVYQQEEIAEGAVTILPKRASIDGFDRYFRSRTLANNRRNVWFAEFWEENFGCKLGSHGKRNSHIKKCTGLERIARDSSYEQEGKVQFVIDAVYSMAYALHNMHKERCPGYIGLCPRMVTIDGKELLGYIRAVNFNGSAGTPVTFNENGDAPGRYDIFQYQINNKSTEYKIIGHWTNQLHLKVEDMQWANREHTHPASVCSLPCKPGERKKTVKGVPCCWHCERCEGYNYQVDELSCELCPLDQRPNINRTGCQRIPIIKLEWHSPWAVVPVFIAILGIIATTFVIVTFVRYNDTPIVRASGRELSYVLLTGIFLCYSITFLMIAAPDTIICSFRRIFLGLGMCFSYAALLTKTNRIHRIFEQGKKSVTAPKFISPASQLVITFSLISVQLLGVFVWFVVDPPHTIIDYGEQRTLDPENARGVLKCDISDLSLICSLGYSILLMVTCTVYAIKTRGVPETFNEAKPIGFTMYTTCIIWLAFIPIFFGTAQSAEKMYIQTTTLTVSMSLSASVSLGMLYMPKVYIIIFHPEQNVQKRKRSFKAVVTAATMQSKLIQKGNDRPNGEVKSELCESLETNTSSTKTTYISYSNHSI

SMILES	z-score
CCSc1nnc(NC(=O)CCc2ccccc2)s1	-0.278
COc1ccc(NC(=O)CSc2nnc(Cc3cccn3C)n2-c2ccc(F)cc2)cc1OC	-0.626
S=c1[nH]nc(-c2ccc3ccccc3n2)n1-c1ccc2ncccc2c1	-0.148
Cn1c(=O)c(NCCO)c2c3c(cccc31)C(=O)c1ccccc1-2	-2.23
COC(=O)N/N=C\c1c(C)nn(-c2ccccc2)c1Cl	-0.389
Cn1c(=O)[nH]c2cc(Cl)cnc21	0.0453
COc1ccc(/C=C2\SC(c3ccc(C)cc3)=NC2=O)cc1OC	-1.87
CCOCC(=O)Nc1nc2c(s1)C(=O)CC(C)(C)C2	-0.264
Cc1cccc(N2C(=S)N=C(Nc3c(C)cccc3C)C23CCOC(C)(C)C3)c1 (centres undefined)	-0.179
O=C(CSc1c[nH]c2ccccc12)NCc1ccc2c(c1)OCO2	2.27
CCOCCCNC(=O)CCCOc1ccccc1	0.0157
Cc1oc(-c2ccc(Cl)cc2)nc1CN1CCC(C(=O)N2CCN(Cc3ccccc3)CC2)CC1	0.0945
COc1ccc(CCCC(=O)Nc2ccccc2F)cc1	0.0152
O=C(c1ccc(Cn2c(=O)[nH]c3ccccc3c2=O)cc1)N1CCN(c2ccc(Cl)cc2)CC1	-0.127
COc1cc2cc(C#N)c(SCC(=O)N3CCOCC3)nc2cc1OC	0.593
COC(=O)NNC(=O)c1ccc(C)cc1	0.0536
O=C1C2C3C=CC([C@@H]2C(=O)N1c1nccs1)C31CC1 (some centres undefined)	-0.0608
Cc1ccc(S(=O)(=O)NCCCNS(C)(=O)=O)cc1	0.0948
Cc1ccc(CSc2ncnc3c2cnn3-c2ccccc2)cc1	0.333
C=CCN1C(=Nc2cccnc2)SCC1(O)c1ccc(C)cc1 (centres undefined)	2.38
N#CC(c1cccc(Cl)c1)c1ccc2c(C(F)(F)F)cc(C(F)(F)F)nc2n1 (centres undefined)	10.5 (active)
Cc1ccc(C)c(NC(=O)/C(C#N)=C/c2ccc(Sc3nncn3C)c([N+](=O)[O-])c2)c1	-0.0512
Clc1ccc(C2=C3CCCCn4c(-c5ccccc5)c[n+](c43)C2)cc1	0.498
COc1cccc(/C=N/NC(=O)C(=O)N2CCCC2)c1OC	-0.494
COc1nc(-c2ccccc2)ccc1-c1noc(-c2ccccc2)n1	0.293

SMILES	z-score
O=C(COc1ccc(S(=O)(=O)N2CCOCC2)cc1)Nc1ccccc1C(F)(F)F	1.25
Cc1ccccc1NC(=S)NNC(=O)c1csc2c1CCC(C)C2 (centres undefined)	8.84 (active)
COc1ccccc1OCCCOc1c(C)cc(C)cc1Br	-0.185
CCSc1nnc(NC(=O)c2cc(C)nc3ccccc23)s1	0.31
CC(OC(=O)CN(C)S(=O)(=O)c1ccc(Cl)cc1)C(=O)Nc1ncc(Cl)cc1Cl (centres undefined)	-0.285
CSc1ccc(N2CCN(CCCNC(=O)Nc3ccccc3F)CC2)cc1	0.699
CCN(CC)S(=O)(=O)c1cc(NC(=O)COC(=O)c2sc3ccccc3c2Cl)ccc1C	-0.0136
Cc1ccc2ncccc2c1[N+](=O)[O-]	-0.242
COc1cccc(NC(=O)Nc2cccs2)c1	1.67
COC(=O)Nc1sc2c(c1C(=O)N1CCOCC1)CCC(C)C2 (centres undefined)	0.0522
CSc1nnc(CSc2cc(C)nc(N(C)C)n2)o1	-0.325
CC1=CC(C)(C)n2c(O)c(N=NC(N)=S)c3c(C)ccc1c32	1.1
CN=C1c2cc3c(Br)c(OC)ccc3n2CCN1C	0.218
COc1ccc(C(=O)C2CCN(C(=O)c3ccc(C)cc3)CC2)cc1	-0.285
CCn1nnc(-c2ccccc2NC(=O)c2cc(OC)c(OC)c(OC)c2)n1	-1.03
COc1ccccc1OCc1ccc(C(=O)Nc2ccccc2F)cc1	-0.156
CCCc1nc(SCC(=O)Nc2nnc(CC)s2)c2c(C)c(C)sc2n1	-0.42
COc1ccccc1Nc1ccc(Nc2ccccc2OC)nn1	2.82
CCOC(=O)C1CCCN(C(=O)c2cc3c(-c4cccc(OC)c4)nn(C)c3s2)C1 (centres undefined)	-0.832
Cc1cc(N2CCN(c3ccccc3Cl)CC2)n2cc(-c3ccccc3)nc2n1	0.105
O=c1c2cc(F)ccc2[nH]c(=S)n1CCCN1CCOCC1	3.11 (active)
CCN(CC)CCNC(=O)c1c(C)n(-c2ccccc2)c2cc(Br)c(OC)cc12	2.84
Cc1ccc(C(=O)COc2ccccc2-c2ccccc2)cc1	-0.229
COc1ccccc1NC(=O)NCc1ccc2c(c1)OCO2	0.532
CCn1c(-c2cc3c(C(F)(F)F)nn(C)c3s2)n[nH]c1=S	7 (active)

SMILES	z-score
O=C(COc1ccc(Br)cc1Cl)NC(=O)NCc1ccccc1	0.301
COc1ccc2occ(C(C)=O)c2c1	-1.2
Cc1ccc(-n2ncc3c(SCc4cccc(C)c4)ncnc32)cc1	2.66
CCC(C)N1CC(C(=O)O)CC1=O (centres undefined)	-0.0459
COc1cc2c(cc1NC(=O)COc1ccc3ccccc3c1)oc1ccccc12	-0.183
Nc1nc(Nc2ccccc2)nc(NCc2ccco2)c1[N+](=O)[O-]	4.24 (active)
Cn1c(=O)c(-c2ccccc2)nc2ccccc21	-0.27
Cc1cc(C)cc(N(CC(=O)O)S(=O)(=O)c2c(C)noc2C)c1	-0.132
CCc1ccc(/C=N/NC(=O)C(=O)NCCCN2CCOCC2)cc1	-0.174
COc1ccc2nc(NC(=O)CN(c3ccc(C)cc3)S(=O)(=O)c3c(C)nn(C)c3C)sc2c1	0.03
CCCCn1c(SCC(=O)Nc2cc(C)on2)nc2ccccc2c1=O	-1.45
CCOC(=O)c1c(C)n(C)c2ccc(O)c(CN(C)C)c12	2
O=C(Nc1ccccc1)N1CCCc2ccccc21	-0.0768
c1ccc2c(Nc3nnc(-c4ccncc4)s3)cccc2c1	4.07 (active)
COc1ccc(S(=O)(=O)N(CCc2ccccc2)CC(=O)N/N=C/c2ccc3c(c2)OCO3)cc1	-0.0021
CCOC(=O)C(=O)Nc1ccc2c(c1)OCO2	0.0617
O=C(Nc1cccc(C(=O)N2CCOCC2)c1)c1ncn[nH]1	-0.145
COCCCn1c(SCC(=O)N2CCc3ccccc32)nnc1-c1ccco1	-0.129
CCC(C)c1ccc(NC(=S)Nc2ccc(OC)c(OC)c2)cc1 (centres undefined)	5.09 (active)
CCCCn1c(-c2csc(C(C)C)c2)n[nH]c1=S	6.36 (active)
O=C(N/C=C\c1ccccc1)NCc1ccc(Cl)cc1	0.197
CCC1(C)Cc2c(sc3c2c(=O)n(C)c2nnc(SCc4ccc5c(c4)OCO5)n32)CO1 (centres undefined)	3.12 (active)
Cc1cc(Cl)ccc1OCC(=O)Nc1ccccc1N1CCOCC1	2.81
Cc1ccc(C2CC(c3cccs3)n3nc(N)nc3N2)cc1 (centres undefined)	0.263
